Data: PubChem BioAssay (NCATS)
Results filed as inconclusive are left out. Where a call stands in place of a potency, no number is given. Activity calls are given as the source filed them. The call rests on the fitted dose curve; in most records, active means well fitted curve in the direction sought with a large enough effect; inconclusive means small, poorly fitted or top-dose-only effect, or another doubt; inactive means no such curve, though single readings can be large; an effect the other way counts as inactive or inconclusive.

Assays:
[1] = target: Aldehyde dehydrogenase, mitochondrial (Homo sapiens) (UniProt P05091); test: qHTS for Inhibitors of the Aldehyde Dehydrogenase Family (ALDH2) Primary screen (AID 2061308); details: ALDH2 enzyme inhibition qHTS, 1536-well; series mostly up to 56 µM; further: nearly all actives have a fitted effect of over 55% in size
[2] = target: Retinaldehyde dehydrogenase 3 (Homo sapiens) (UniProt P47895); test: qHTS for Inhibitors of the Aldehyde Dehydrogenase Family (ALDH1A3) Primary screen (AID 2061315); details: ALDH inhibition qHTS; series mostly up to 56 µM

Compound | Potency [1] | Potency [2]
CCOc1ccc(CCNC(=O)c2cc3sccc3n2Cc2ccccc2)cc1OCC | inactive | inactive
Cc1ccc(S(=O)(=O)Nc2ccccc2C(=O)Nc2ccc(-c3ccccc3)cn2)cc1 | inactive | inactive
COc1cc(O)c(C(CC(=O)N2CCOCC2)c2ccc(C)cc2)c(OC)c1 (stereo not drawn) | inactive | inactive
Oc1ccc(CNc2nccc3ccccc23)c2cccnc12 | inactive | inactive
CC1=C(C(=O)Nc2ccccc2C)C(c2ccccc2Br)N=C(Nc2nc3ccccc3o2)N1 (stereo not drawn) | inactive | inactive
CN1CCN(C(=O)[C@H](Cc2ccc(O[S+](=O)([O-])c3cccc4cnccc34)cc2)N[S+](=O)([O-])c2cccc3cnccc23)CC1 | inactive | inactive
CCOC(=O)c1ccc(-n2c(C)cc(-c3nnc4n3CCCCC4)c2C)cc1 | inactive | inactive
O=C(C[C@H]1CC[C@@H](C(=O)Nc2ccc(S(=O)(=O)Nc3nccs3)cc2)C1)c1ccccc1 | inactive | inactive
N[C@H](Cc1ccccc1)C(=O)Nc1ccc(Cl)cc1C(=O)c1ccc[nH]1 | inactive | inactive
CO[C@H]1/C=C/[C@@](C)(O)/C=C/C(=O)O[C@H](C)[C@@H](C)CC/C=C/1C | inactive | inactive
COc1cc(O)c(C(CC(=O)N2CCC(C)CC2)c2ccc(OC)c(OC)c2)c(OC)c1 (stereo not drawn) | inactive | inactive
O=S(=O)(Nc1nccs1)c1ccc(Nc2nc(-c3ccccc3)cs2)cc1 | inactive | inactive
CC1(C)C=Cc2c(ccc3c2N=C2C(C)(C)[C@@H]4C[C@]56CCCN5C(=O)[C@@]4(C[C@]23O)NC6=O)O1 | inactive | inactive
Cc1ccc(-c2ccc(=O)n(CCN)n2)cc1 | inactive | inactive
C(=C/c1cccs1)/c1ccncc1 | inactive | inactive
CC(=O)Nc1ccccc1NC(=O)c1cnn2c(C)cc(C)nc12 | inactive | inactive
COc1cccc(CNc2ccc(S(=O)(=O)Nc3ncc(C)s3)cc2)c1O | inactive | inactive
COCc1nn2c(=O)cc(N3CCNCC3)nc2s1 | inactive | inactive
CCC1C(=O)N(C)c2cnc(Nc3ccc(C(=O)NC4CCN(C)CC4)cc3OC)nc2N1C1CCCC1 (stereo not drawn) | inactive | inactive
Cc1cnc(-c2ccccc2C(C)C)nc1NCc1ccc(-c2nn[nH]n2)cc1 | inactive | inactive
N#Cc1cccc(S(=O)(=O)N2CCN(S(=O)(=O)c3ccc4c(c3)OCCO4)CC2)c1 | inactive | inactive
COc1ccc(N2C(=O)c3ccccc3C2=O)cc1 | inactive | inactive
COc1cc(C(=O)OC[C@@]2(O)CO[C@@H](O[C@H]3[C@H](Oc4ccc(O)cc4)O[C@H](CO)[C@@H](O)[C@@H]3O)[C@@H]2O)cc(OC)c1O | inactive | inactive
Cn1nnnc1Sc1ncnc2scc(-c3ccsc3)c12 | inactive | inactive
